# The panel holds about 83,000 compounds, 20% with a hit somewhere; the sample as a whole holds those more often.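 Single-dose data. Exposure time 48 hours. Values below 10 considered active.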 Activity calls are given as the source filed them.
# Test system: OVCAR-5 ovarian
# Experiment: NCI-60 one-dose screen, 48 h (100 = growth as untreated, 0 = no growth, -100 = all killed)
# Settings: 10 µM unless noted
# Experimental: Growth inhibition of the OVCAR-5 human tumor cell line is measured as a screen for anti-cancer activity. Cells are grown in 96 well plates and exposed to the test compound for 48 hours. Compounds are tested at a single concentration, which is 10^-5 M for most compounds. The reported endpoint is percent growth (GI% or GIPRCNT), where numbers from 0 - 100% represent growth inhibition, and numbers from -100% - 0 represent cell death. For example, a value of 40 represents 60% growth inhibition. A value of 0 means no net growth occurred over the course of the experiment. A value of -40 indicates 40% of cells at the beginning of the experiment died by the end of the experiment. A value of -100 means all cells are dead at the end of the experiment.
# NCI-60 Human Tumor Cell Lines Screen was performed using the standard one-dose NCI protocol, which is described in more detail at https://dtp.cancer.gov/discovery_development/nci-60/default.htm.
# Compounds with GIPRCNT values below 10 were considered active. Activity score was based on GIPRCNT using the following formula: […]
# Score is 0 for GIPRCNT values of 100 or above, 50 for GIPRCNT values of 0, and 100 for GIPRCNT values of -100.
row,SMILES,growth
1,CC(O)c1cnc(/C=C2\SC(=S)N(Cc3ccccc3)C2=O)s1 (stereo not given),90.1% (inactive)
2,C=C(C)[C@@H]1CC[C@]2(C)[C@H](CC=C3[C@@H]4[C@H](C)[C@@H](C)CC[C@]4(CO)CC[C@]32C)[C@@]1(C)CCCN,60.6% (inactive)
3,O=C1c2ccc3c4ccc5c6c(ccc(c7ccc(c2c37)C(=O)N1CCC[P+](c1ccccc1)(c1ccccc1)c1ccccc1)c64)C(=O)N(CCC[P+](c1ccccc1)(c1ccccc1)c1ccccc1)C5=O,74.1% (inactive)
4,COc1ccc2c(O)c(/C=C3\N=Nc4ccccc43)oc2c1C[C@@H]1CCNC[C@H]1F,67.8% (inactive)
5,COc1ccc(/C(C)=C(/c2ccc(OCCCN(C)C)cc2)c2ccc(OC(=O)Cc3ccccc3)cc2)cc1,85.2% (inactive)
6,COc1ccc(C(=O)Nc2cccc(C3CC(=O)c4c(cc(OC)c(OC)c4OC)O3)c2)cc1 (stereo not given),46% (inactive)
7,COc1ccc(C(c2cc(OC)c(OC)c(OC)c2)N2CCN(c3ccccc3)CC2)cc1 (stereo not given),102% (inactive)
8,O=C(NCCCCNC(=O)OCc1ccc2c(Cl)cc(Cl)c(O)c2n1)OCc1ccc2c(Cl)cc(Cl)c(O)c2n1,38.6% (inactive)
9,CCN(c1ccc(Cl)cc1)c1nc(-c2ccc([N+](=O)[O-])cc2)cs1,103% (inactive)
10,CC1=C(C(=O)OC(C)C)C(c2ccc3c(c2)OCO3)NC(=S)N1 (stereo not given),105% (inactive)
11,COc1cccc(CNc2ncnc3c2ncn3C2OC(CO)C(O)C2O)c1O (stereo not given),9.68% (active)
12,COC(=O)c1ccc2c(c1)C(=O)c1c-2n(CCCN)c(=O)c2cc([N+](=O)[O-])ccc12,-74.2% (active)
13,Cc1ccc(-c2nn(-c3ccccc3)cc2C=C2C(=O)ON=C2C(C)C)cc1,104% (inactive)
14,CCC(=C(c1ccc(OCCN2CCCC2)cc1)c1ccc(OCCN2CCCC2)cc1)c1ccc(Cl)cc1,19.5% (inactive)
15,O=C1/C(=C\c2cn(-c3ccccc3)nc2-c2ccc(-c3cccs3)cc2)CCc2ccccc21,94.9% (inactive)
16,Cn1c(-c2ccc(Br)cc2)c(O)c(=O)c2c(F)cccc21,63.8% (inactive)
17,CCN(CC)c1nc(SCc2ccccc2Cl)ncc1C,119% (inactive)
18,CN(C)c1ccc(/C=C/C(=O)c2ccc(-n3cc(CN4CCN(c5cc6c(cc5F)c(=O)c(C(=O)O)cn6C5CC5)CC4)nn3)cc2)cc1,84.2% (inactive)
19,O=S(=O)(Nc1ccc(Cl)cc1)c1ccc(-c2cnc(C3CC3)o2)cc1,43.9% (inactive)
20,Cc1ccc(Sc2oc(-c3ccc(C)cc3)nc2[P+](c2ccccc2)(c2ccccc2)c2ccccc2)cc1,7.79% (active)

row,SMILES,growth
1,Cc1ccc(-c2csc(NC(=O)CN3CCN(c4cc5c(cc4F)c(=O)c(C(=O)O)cn5C4CC4)CC3)n2)cc1,21.1% (inactive)
2,CCCCCCCCn1ccc2cc(NC(=O)CN3CCN(c4nc(C)cc(Cl)n4)CC3)ccc21,102% (inactive)
3,N#Cc1nn(-c2cc(=O)[nH]c3ccc(Cl)cc23)c(N)c1C#N,105% (inactive)
4,COC(=O)c1c2c(c(C)[n+]([O-])c1C)C(=O)C=C(NCc1ccc(Br)cc1)C2=O,-82.8% (active)
5,O=C1Nc2ccccc2/C1=C\c1nc(-c2ccccc2)n2ccccc12,90.6% (inactive)
6,O=C(Nc1ccc(NC(=O)c2cc(=O)[nH]c3ccccc23)cc1)Nc1cccc(C(F)(F)F)c1,84.3% (inactive)
7,CN(C)CC(=O)Nc1ccc2ncnc(Nc3ccc(Oc4cccc(C(F)(F)F)c4)c(Cl)c3)c2c1,82.6% (inactive)
8,O=C1NC(=O)c2c1c1c3ccccc3ccc1c1[nH]c3ccc(Br)cc3c21,29.7% (inactive)
9,CCOc1ccc(NC(=O)CSc2oc(-c3ccccc3)nc2S(=O)(=O)c2ccc(F)cc2)cc1,103% (inactive)
10,COc1ccc2c(c1)[n+]([O-])c(C(=O)/C=C/C=C(\Cl)c1cc(OC)c(OC)c(OC)c1)c(C)[n+]2[O-],104% (inactive)
11,COC(=O)/C=C1/SC(=Nc2ccc(C)cc2)N(CCc2c[nH]c3ccc(O)cc23)C1=O,108% (inactive)
12,COC(=O)CNC(=O)[C@H](Cc1ccccc1)NCc1ccncc1,105% (inactive)
13,COc1ccc2nc(NC(=O)CSc3nnc4n3S(=O)(=O)c3ccccc3N4C)sc2c1,97.5% (inactive)
14,CCOC(=O)CSc1ncnc2c1c(-c1ccccc1)c(-c1ccccc1)n2-c1ccc(C)cc1,93.8% (inactive)
15,COC(=O)c1c2c(c(C)[n+]([O-])c1C)C(=O)C(NCc1ccc(Cl)cc1)=CC2=O,97.3% (inactive)
16,COc1ccc2[nH]cc(-c3nc(-c4cn(C)c5c(Cl)nccc45)cs3)c2c1,97.4% (inactive)
17,O=Cc1ccc([N+](=O)[O-])s1,93.7% (inactive)
18,CC[C@]12C=CCN3CC[C@@]4(c5cc(NC(=O)CCC(=O)OCc6cn(Cc7ccc(F)cc7)nn6)c(OC)cc5N(C)[C@H]4[C@@](O)(C(=O)OC)[C@@H]1OC(C)=O)[C@@H]32,100% (inactive)
19,COC(=O)c1c2c(c[n+]([O-])c1C)C(=O)C(NCc1ccccc1)=CC2=O,-79.9% (active)
20,COCCn1cc(-c2nc(-c3cc4cccnc4n3CCOC)cs2)c2cc(OC)ccc21,23.6% (inactive)
